The structures appear in SMILES notation. Results filed as inconclusive are left out. Values without a mark were called inactive. Activity calls are given as the source filed them. Unless noted, the call rests on the fitted dose curve.
Potency means the concentration at half of the fitted maximal effect.

One assay is described as follows: Cell Viability - BJ (AID 421).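 Further: cells exposed to compound for 40 hours at 37 °C before readout.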 Particulars: BJ fibroblast viability, qHTS. The procedure, abridged: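 Quantitative HTS: ATP depletion in BJ cells after 40 hr compound exposure in complete culture medium, detected with CellTiter-Glo; AC50 from standard Hill fits.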
On the technique in general: In qHTS, concentration-response curves come from the screen itself.
On to `CCCCC1C(=O)N(c2ccccc2)N(c2ccccc2)C1=O`, for which the Potency was > 92 µM.
On the same count and under the same terms, under `O=C(O)c1cc(O)c2c(c1)C(=O)c1cccc(O)c1C2=O` stands > 92 µM.
Same read-out and setting: next, `O=c1c(-c2ccc(O)cc2)coc2cc(O)ccc12`: > 92 µM; `CCCNC(=O)NS(=O)(=O)c1ccc(Cl)cc1`: > 92 µM; `CC(=O)c1ccc(S(=O)(=O)NC(=O)NC2CCCCC2)cc1`: > 92 µM.
Still for that read-out and setting: under `O=C1NC(=O)C(c2ccccc2)(c2ccccc2)N1` stands > 92 µM.

Another assay in a line: Cell Viability - Jurkat (AID 426;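 active means dose-dependent loss of cell ATP signal giving a full or clear fitted curve, ranked by lower potency value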;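 further: cells exposed to compound for 40 hours at 37 °C before ATP read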). The following applies: qHTS. The procedure, abridged:
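Cells of the human T-cell leukemia line Jurkat (E6-1) are seeded at 5000 per well, treated with compound across a concentration range for 40 hours at 37 °C, then lysed with CellTiter-Glo; luminescence reports ATP.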
Consider `CC/C(=C(\c1ccccc1)c1ccc(OCCN(C)C)cc1)c1ccccc1`, for which the Potency was 31.5 µM (active).
Consider `O=c1c(-c2ccc(O)cc2)coc2cc(O)ccc12`, for which the Potency was > 92 µM.
For `CCCNC(=O)NS(=O)(=O)c1ccc(Cl)cc1`, the Potency is > 92 µM.
Still for that read-out and setting: next, `CC(=O)c1ccc(S(=O)(=O)NC(=O)NC2CCCCC2)cc1`: > 92 µM.
Same read-out and setting: next, `O=C1NC(=O)C(c2ccccc2)(c2ccccc2)N1`: > 92 µM.
